Compound activity as filed in PubChem.
An excerpt weighted towards active compounds, which were near 1.3% of everything screened.
Bcl-xL primary – inhibitors of human Bcl-xL, primary screen, biochemical, fluorescence polarization, HTS. AID 2129, 2009. inhibition, % at 10.9 µM. hit rate 0.7% among 320,000. GST-Bcl-xL / FITC-Bim BH3 peptide fluorescence polarization;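 active = inhibition above the mean of all tested compounds plus 3 SD, cutoff set per campaign, cut at about 30% in these data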;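 note: 0% = DMSO wells and 100% = unlabeled Bim-BH3 peptide competitor; inhibitors lower millipolarization by displacing the labeled peptide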
EBV gp42 block – Epstein-Barr virus gp42 inhibitors, primary screen, biochemical, uHTS, fluorescence polarization | Fluorescence polarization binding assay, mP read-out | Glycoprotein 42 (Epstein-Barr virus (strain AG876)), Q1HVG2 | hit rate 0.42% among 220,000 | inhibition, % (tested at 21.74 µM); in the data active = inhibition above about 50%
GLD-1 TGE inh – GLD-1/TGE RNA complex disruptors, primary screen, biochemical, fluorescence polarization | Female germline-specific tumor suppressor gld-1 (Caenorhabditis elegans), Q17339 | purified GLD-1 + fluorescein TGE RNA | inhibition, % at 5.96 µM | hit rate 0.44% among 320,000 | AID 2280, 2010;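 active = percent inhibition above a per-plate cutoff, the plate mean of test compounds plus 3 SD, cut at about 30% in these data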;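 note: 0% = DMSO wells with GLD-1 and probe and 100% = wells lacking GLD-1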
eLon inh – inhibitors of E. coli Lon protease, primary screen, biochemical, fluorescence polarization. purified E. coli Lon protease. inhibition, % at 7.94 µM. hit rate 0.42% among 360,000. AID 602123, 2011; in the data active = inhibition above about 13%, passing the limit was not always enough;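 note: 0% = enzyme with probe and DMSO and 100% = no enzyme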
MEX-5 binding – MEX-5 zinc finger RNA-binding disruptors – biochemical, C. elegans, fluorescence polarization, MLPCN library, primary screen. MEX-5/FITC-TCR2 RNA binding; active compounds read low. activity score (negative = inhibition of binding), % at 10 µM. hit rate 0.38% among 300,000;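 active = inhibition past about -25% in most replicates, and total fluorescence under double the plate's negative control median, limit read from the data; inconclusive = replicates evenly split on the limit, or fluorescence at least double controls; inactive = too little inhibition in most replicates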;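 note: 0% = DMSO and -100% = 5 µM competing unlabeled TCR2 RNA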
Target sequence (Q9XUB2 whole entry, looked up): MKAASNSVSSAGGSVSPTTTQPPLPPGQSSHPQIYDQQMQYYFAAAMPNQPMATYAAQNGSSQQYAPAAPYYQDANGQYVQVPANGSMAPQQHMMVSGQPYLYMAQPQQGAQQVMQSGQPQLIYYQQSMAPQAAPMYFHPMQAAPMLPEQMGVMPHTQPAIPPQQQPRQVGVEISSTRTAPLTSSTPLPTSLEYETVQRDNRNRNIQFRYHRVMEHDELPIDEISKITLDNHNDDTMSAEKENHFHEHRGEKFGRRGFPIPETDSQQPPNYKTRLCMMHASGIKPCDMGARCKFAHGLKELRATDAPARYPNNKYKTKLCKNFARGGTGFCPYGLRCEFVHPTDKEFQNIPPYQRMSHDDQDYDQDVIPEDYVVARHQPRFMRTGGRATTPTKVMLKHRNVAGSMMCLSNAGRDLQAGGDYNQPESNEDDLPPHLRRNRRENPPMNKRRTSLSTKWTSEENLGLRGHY
* hit, by the source's call; i = inactive; ? = inconclusive; . = no result given.

SMILES	Bcl-xL primary	EBV gp42 block	GLD-1 TGE inh	eLon inh	MEX-5 binding
COC(=O)CCN1CCC2CC1c1cc(Cl)ccc12 (stereo unspecified)	.	.	.	5	.
Cc1cc2ccccc2n1CCNC(=O)C1CCCC1	27	-6	17	11	.
Cc1ccc(-n2c(C)cc3c2CCCC3=O)cc1	31*	-17	17	5	-3
O=c1[nH]c(/C=C/c2cccc3ccccc23)nc2ccccc12	-6	-100	9	1	-50*
CCN(CC)S(=O)(=O)c1ccc(NC(=O)C(OC)c2ccccc2)cc1 (stereo unspecified)	4	-1	3	-1	3
Cc1cc(N2O[C@H]3C=C[C@@H]2C3)no1	.	.	.	-3	.
O=C(c1ccc2c(c1)OCO2)C1CCCN(Cc2c(F)ccc(F)c2F)C1 (stereo unspecified)	0	.	1	-6	2
NC(=S)N/N=C/c1ncc(C(F)(F)F)cc1Cl	146*	10	101*	17	-2
COC(=O)c1cc2c(cc1NC(=O)CSCCc1ccccn1)OCO2	31*	14	-8	-1	-7
Cc1cc(=O)c(C(=O)c2ccccc2)c(C)o1	37*	.	6	14	0
CC(=O)N1CCN(Cc2nc3cc(NC(=O)c4ccccc4C)ccc3n2C)CC1	4	1	4	-2	0
CCOc1cccc(/C=C(/C#N)c2nc3ccccc3[nH]2)c1OCC(=O)O	2	.	8	-15	-3
N#Cc1ccc(-c2cccnc2)nc1SCC(=O)c1ccccc1	36*	-17	-87	-247	4
CC1CN(C)C(C)CC1NCc1ccc2c(c1)OCO2 (stereo unspecified)	6	-18	0	5	0
O=C(O)COc1ccc(/C=C/c2nc(-c3ccccc3O)n[nH]2)cc1	8	.	10	-14	-101*
Oc1ccc(Nc2nc(-c3ccccc3O)nc3ccccc23)cc1	.	.	.	2	-2
CNS(=O)(=O)c1cnccc1N1CCN(c2cccc(C(F)(F)F)c2)CC1	7	-9	1	-7	2
Cc1nn(-c2ccccc2)c(C)c1C(=O)OC(C)C(=O)NC1CCCCC1 (stereo unspecified)	.	.	-1	-4	.
O=C1CCNc2cc3ccccc3cc21	112*	48	57*	6	-5
Cc1cc(C(=O)N/N=C/c2ccc(-c3cccc(Cl)c3Cl)o2)n[nH]1	2	-66	-4	-1	-38*
CN(C)c1ccc(N/C=C/C(=O)C(C)(C)C)cc1	32*	-11	3	2	0
O=C(/C=C/N1CCOCC1)c1ccc(-c2ccccc2)cc1	-2	-11	0	-8	-35*
Cc1c(CN2CCCCC2)c(O)n(CCCO)c(=O)c1C#N	35*	-4	27	-2	-46*
CN(C)c1ccc2nc3ccc(=[N+](C)C)cc-3sc2c1	5	-5	8	5	-33*
Cc1cccc2cc(/C=C3\N=C(c4ccccc4)OC3=O)c(N3CCOCC3)nc12	2	135*	-8	7	-9
SMILES	Bcl-xL primary	EBV gp42 block	GLD-1 TGE inh	eLon inh	MEX-5 binding
Cc1ccc(C2(c3ccccc3)NC(=O)N(CC(=O)NCc3ccccc3)C2=O)cc1C (stereo unspecified)	-3	.	2	4	.
Oc1ccc(C2=CSC3=NCCN23)cc1O	6	.	-4	7	-30*
CN(CC(=O)N1CCc2[nH]c3ccc(F)cc3c2C1)CC1OCCO1	10	0	4	.	-6
O=C(CSc1nc2ccccc2n1CCc1ccccc1)c1ccc(O)c(O)c1	.	72*	.	-6	.
O=C(COC(=O)c1c2c(nc3ccccc13)CCN(Cc1ccccc1)C2)Nc1c(F)cccc1F	34*	-27	39*	0	7
COc1cc2c(cc1OC)CN(CC(=O)Nc1cccc([N+](=O)[O-])c1)CC2	8	.	-3	2	-2
